This is one part of a sample in which hits are shown more often than they occur.
VACV E9 pol inh: vaccinia E9 polymerase processive synthesis inhibition. in vitro processive DNA synthesis, absorbance read-out; stronger effect = lower value. normalized absorbance, % (concentration not given with the values). 46,000 tested, 0.94% active. AID 493162; in the data active = normalized absorbance mostly below about 85%, no sharp cut-off; inactive = mostly above about 86%
Each line names hits and unclear results; the compound was inactive in the other large screens.

CCOC(=O)c1cnn(-c2ccccn2)c1N	none
COc1ccc2c(C)cc(Cl)nc2c1	none
O=C1OC(c2ccccc2)OC(=O)C1=C/C=C/c1ccccc1 (centres undefined)	none
CCCC(=O)Nc1ccccc1OC(F)(F)F	none
CN(C)C=NC(=O)c1ccc(-c2cccs2)s1	VACV E9 pol inh 80
CCOC(=O)c1cc(-c2ccccc2)n(-c2cccc(C(=O)N3CCCC3)c2)c1C	none
O=C(OCC1CCCO1)c1cc(F)c(F)c(F)c1F (centres undefined)	none
COc1cc2cc(=O)[nH]c(C)c2cc1OC	none
CCN(CC)C(=O)C1C(=O)NC23CCCCC2C1c1ccccc1O3 (centres undefined)	none
CCOC(=O)c1sc(Nc2ccccc2)nc1C	none
CC(C)C(=O)Nc1ccccc1-c1nc2ccccc2[nH]1	none
NC(=O)c1ccc(-c2nnc(-c3ccccc3)o2)cc1	none
O=C(NCCCN1CCCC1)c1cc2c(Cl)nc3ccccc3c2s1	VACV E9 pol inh 32.7
CCOC(=O)C1C(C)=NC(=O)NC1C (centres undefined)	none
Cc1ccc(Nc2nc(N3CC(C)OC(C)C3)nc3c2cnn3C)cc1Cl (centres undefined)	none
CCOc1ccc(CCNC(=O)c2cc3c(=O)oc4ccc(C)cc4c3s2)cc1	none
CCOc1cc(/C=C2\SC(=S)NC2=O)cc(Cl)c1OC(=O)c1ccc(OC)cc1	none
CCN(CC)c1ccc(NC(=O)c2ccc(Cl)s2)cc1	none
CS(=O)(=O)c1ccc2nc(NC(=O)CCSc3ccccc3)sc2c1	none
CCN1/C(=C/c2ccc3cc(C)ccc3[n+]2C)Sc2cc(OC)ccc21	VACV E9 pol inh 24
CC(=O)Nc1ccc(N=Cc2ccc(OC(=O)c3ccccc3Br)cc2O)cc1	VACV E9 pol inh 82
Cc1nnc(SCc2ccc(F)cc2Cl)c2cc3occc3n12	VACV E9 pol inh 71.7
CCC(CO)NCC(O)Cn1c2ccccc2c2ccccc21 (centres undefined)	VACV E9 pol inh 80
Nc1ccc(CCc2nc3cc(N)ccc3o2)cc1	none
Cc1cccc(NC(=O)OC2CCCCC2)c1	none
O=C1CN(C(=O)C23CC4CC(CC(C4)C2)C3)CC(=O)N1CCc1ccccc1	none
Cc1cc(N(C)Cc2ccccc2)nc2cc(O)ccc12	VACV E9 pol inh 77.1
C1=C(N2CCC(Cc3ccccc3)CC2)CCc2ccccc21	none
CC(=O)Nc1ccc(Cl)c(Cl)c1	none
Cc1ccc[n+](Cc2ccccc2)c1	none
CCSC1=C(C#N)C(=O)NC(C(C)C)S1 (centres undefined)	none
C=C1c2c(Cl)ccc(O)c2C(O)=C2C(=O)[C@]3(O)C(O)=C(C(N)=O)C(=O)[C@@H](N(C)C)[C@@H]3[C@@H](O)[C@H]12	none
Cc1c(C(=O)N(C)C)sc2c1c(=O)n(Cc1ccccc1)c(=O)n2Cc1ccccc1C#N	none
Cc1ccc(CC(=O)[C@@H]2[C@@H](c3ccoc3)C(C#N)(C#N)[C@H]3C=Cc4ccccc4N23)cc1	none
COc1ccc2[nH]c3c(=O)n(Cc4ccc(C(=O)NC5CC5)cc4)c(=S)[nH]c3c2c1	none
O=C(O)CN1CCC(c2ccccc2)CC1	none
Cc1ccsc1C1CC(=O)NC(SCC(=O)OCc2ccccc2)=C1C#N (centres undefined)	none
COc1ccc2nc(NC(=O)c3cccnc3)sc2c1	none
COC(=O)c1c2c(n3cc4ccccc4cc13)C(=O)c1ccccc1C2=O	none
CC(=O)N1CCOc2cc(S(=O)(=O)NCC3CCC(C(=O)Nc4cccc(C)c4)CC3)ccc21 (centres undefined)	none
O=C(O)CCNc1ccccc1C(=O)O	none
N#CCc1ccc(C(=O)c2ccco2)s1	none
CC1CC(C)N(C(=O)CSc2nc3c(c(C(F)(F)F)n2)CCc2ccccc2-3)C(C)C1 (centres undefined)	none
CC1=NN(c2ccccc2)C(=O)/C1=C/c1cn(CC(O)CN2CCCCC2)c2ccccc12 (centres undefined)	VACV E9 pol inh 32
COc1ccccc1C1CCN(CCCOc2ccc(Cl)cc2)CC1	none
Cc1ccc2oc(=O)c3cc(C(=O)NCCCN4CCCCCC4)sc3c2c1	VACV E9 pol inh 68.2
O=C(CCN1N=C(c2ccccc2)CCC1=O)N1CCC2(CC1)OCCO2	none
CC1CC(C)CN(S(=O)(=O)c2ccc3[nH]cc(C(=O)NC4CCCCC4)c(=O)c3c2)C1 (centres undefined)	none
CCc1ccc2oc(-c3ccc(OC)cc3)cc(=NCC(=O)O)c2c1	none
Cc1nn(C(C)(C)C)c(OC(=O)c2ccccc2)c1Sc1ccccc1	none
CSc1ccc(S(=O)(=O)Nc2c(C)cc(OCC(=O)N3CCOCC3)cc2C)cc1	none
Cc1nc2ccccc2n1CC(=O)OCC(=O)N1c2ccccc2CC1C (centres undefined)	none
COc1ccc2nc(C)cc(SCC(=O)c3ccc(Cl)cc3)c2c1	none
O=C(Cc1cccc2ccccc12)N1CCN(Cc2ccccc2)CC1	none
CC(=O)N1N=C(c2ccc(N(C)C)cc2)CC1NC(Cc1c[nH]c2ccccc12)C(=O)O (centres undefined)	none
CC(C)C(NC(=O)C12CC3CC(CC(C3)C1)C2)C(=O)Nc1nc2ccccc2s1 (centres undefined)	none
CCOC(=O)c1cnn2c(C)c(Cc3cccc(F)c3)c(C)nc12	none
Cc1ccc(NS(=O)(=O)c2ccc(N3C(=O)c4ccccc4C3=O)cc2)cc1C	none
CC1=CC(C)(C)N=C(Nc2nc(C)c3cc(C)cc(C)c3n2)N1	VACV E9 pol inh 50.1
Cc1ccc(-n2nnnc2-c2nc3ccccc3s2)cc1	none
FC(F)(F)c1cc(C(F)(F)F)n2nc(-c3ccccc3)cc2n1	none
O=C(O)c1ccccc1OCc1ccc2ccccc2n1	none
O=C(NCc1cccs1)c1ccccc1N1CCOCC1	none
c1ccc(-c2csc3nc4ccccc4n23)cc1	none
COc1cc(OC)cc(C(=O)N(C)C2(c3ccccc3Cl)CCCCC2=O)c1 (centres undefined)	none
COc1ccc(/C=C2\SC(=Nc3ccc(N4CCOCC4)cc3)N(C)C2=O)cc1	none
NC(Cc1ccccc1F)C(=O)O (centres undefined)	none
CCOC(=O)c1cc(-c2ccccc2)n(-c2ccc(C(=O)O)cc2)c1C	VACV E9 pol inh 60.6
O=C1/C(=C/c2ccco2)CC/C1=C\c1ccco1	VACV E9 pol inh 24.2
CC(=O)Nc1ccc(CN2CCN(C)CC2)cc1	none
CCC(=O)O[C@H]1[C@H](O[C@@H]2[C@@H](C)[C@H](O[C@H]3C[C@@](C)(OC)[C@@H](O)[C@H](C)O3)[C@@H](C)C(=O)O[C@H](CC)[C@@](C)(O)[C@H](O)[C@@H](C)C(=O)[C@H](C)C[C@@]2(C)O)O[C@H](C)C[C@@H]1N(C)C	none
Cc1ccccc1C(=O)OC1CCCC1	none
O=C1CCC/C1=c1/s/c(=C/c2cccnc2)c(=O)n1-c1ccccc1	none
c1ccc2nc3c(nc2c1)c1ccccc1n3CCN1CCOCC1	VACV E9 pol inh 65
Cc1ccc(CCNC(=O)c2cc3c(=O)oc4ccc(C)cc4c3s2)cc1	none
COc1ccc(N=Cc2oc(O)c3ccccc23)cc1	none
Cc1c(CC(=O)O)c(=O)oc2c(C)c3occ(-c4ccc(Br)cc4)c3cc12	VACV E9 pol inh 65
CCn1c(=NC(=O)c2ccc(Br)s2)sc2ccccc21	none
CCc1ccc(Nc2c3c(nc4ccccc24)CCC3)cc1	none
Cc1ccc(O)cc1	none
C=CCn1c2ccccc2c2nc3ccccc3nc21	none
O=C(O)c1ccccc1C(=O)Nc1ccc(Cl)cc1	none
CCOC(=O)c1cc2cc(-c3c(C)oc4cc(O)ccc4c3=O)ccc2o1	none
COc1ccc(-c2c(C)oc3cc(O)ccc3c2=O)cc1	none
CCCc1ccc(OCC(O)CN2CCCCC2)cc1 (centres undefined)	none
COc1ccc(-c2cc(-c3ccc(Br)cc3)[nH]c(=O)n2)cc1	none
Nc1c2c(nc3ccccc13)N(C1CCCCC1)CC2	VACV E9 pol inh 87
CC1CCCCN1c1nc(-c2ccccc2O)nc2ccccc12 (centres undefined)	none
O=C(NCC1CCCO1)c1ccc2c(c1)N(Cc1ccc(F)cc1)C(=O)/C(=C/c1ccccc1)S2 (centres undefined)	none
CN(C(=O)CSc1ccccc1C(=O)O)c1ccccc1	none
CCc1sc2sncc2c1Br	VACV E9 pol inh 81.0
O=C(CCn1c(=O)c2cccn2c2cccnc21)N1CCCC1	none
COc1cc2cc(C)nc(C)c2cc1OC	VACV E9 pol inh 68
COc1ccc(-c2nc(C#N)c(N3CC(C)OC(C)C3)o2)cc1 (centres undefined)	none
C[N+]1(C2CCC3CCC2C3=O)CCCC1 (centres undefined)	none
O=C1NC(=O)/C(=C\C=C\c2ccccc2)S1	VACV E9 pol inh 55

Screening results from PubChem BioAssay.
